Records with an inconclusive call do not appear. Entries that show only a call come without a potency. The source made the active and inactive calls. Unless noted, calls come from the whole dose curve; as a rule, active = well fitted curve in the direction sought with a large enough effect in the repeat runs; inconclusive = weak or mixed curves; inactive = no such curve, though single readings can be large; an effect the other way counts as inactive or inconclusive.
How the values were obtained:
[1] = qHTS assay to identify small molecule antagonists of the glucocorticoid receptor (GR) signaling pathway - cell viability counter screen (AID 720693); note: nearly all actives have a fitted effect of over 55% in size
[2] = qHTS assay for identifying genotoxic compounds that show differential cytotoxicity against isogenic chicken DT40 cell lines with known DNA damage response pathways - wild type cell line (AID 743012); note: nearly all actives have a fitted effect of over 60% in size; note: potency is the fitted concentration of half-maximal effect
Method in brief: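 300 wt DT40 cells/well; cpd (DMSO) pintool-transferred after ~0.5 h at 37 C/5% CO2; 40 h incubation; CellTiter-Glo added, 30 min RT; luminescence read.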

[3] = qHTS assay for identifying genotoxic compounds that show differential cytotoxicity against isogenic chicken DT40 cell lines with known DNA damage response pathways - Rev3 mutant cell line (AID 743014); note: nearly all actives have a fitted effect of over 55% in size; note: potency is the fitted concentration of half-maximal effect
[4] = qHTS assay for identifying genotoxic compounds that show differential cytotoxicity against isogenic chicken DT40 cell lines with known DNA damage response pathways - Rad54/Ku70 mutant cell line (AID 743015); note: nearly all actives have a fitted effect of over 60% in size; note: potency is the fitted concentration of half-maximal effect
[5] = qHTS assay to identify small molecule antagonists of the androgen receptor (AR) signaling pathway - cell viability counter screen (AID 743033; note: nearly all actives have a fitted effect of over 45% in size)
[6] = qHTS assay to identify small molecule antagonists of the androgen receptor (AR) signaling pathway using the MDA cell line - cell viability counter screen (AID 743041; note: nearly all actives have a fitted effect of over 45% in size; note: potency is the fitted concentration of half-maximal effect)
Method in brief: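 Compound exposure lasted 16 h at 37C in MDA-kb2 AR-luc cells stimulated with R1881. Protease-based CellTiter-Fluor reagent was applied for the final 30 min and fluorescence measured.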

[7] = qHTS assay to identify small molecule antagonists of the thyroid receptor (TR) signaling pathway (AID 743065); note: nearly all actives have a fitted effect of over 55% in size; note: potency is the fitted concentration of half-maximal effect
Method in brief: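 GH3.TRE-Luc rat pituitary cells (two TREs driving luciferase) were dosed with compound, then stimulated with 1 nM T3 (final) for 23.5 h at 37 C. ONE-Glo luminescence was the read-out, with CellTiter-Fluor fluorescence as the cytotoxicity counter-screen.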

[8] = tested on: thyroid hormone receptor (rat, GH3 cells); experiment: qHTS assay to identify small molecule agonists of the thyroid receptor (TR) signaling pathway (AID 743066; calls by dose curve)
[9] = biological target: Estrogen receptor (Homo sapiens) (UniProt P03372); experiment: qHTS assay to identify small molecule antagonists of the estrogen receptor alpha (ER-alpha) signaling pathway (AID 743069; active = well fitted curve in the direction sought with a large enough effect in the signal ratio in the repeat runs, not every such curve was filed as active; the % refers to the signal ratio; note: potency is the fitted concentration of half-maximal effect)
Sequence of Estrogen receptor (Homo sapiens) (P03372 whole entry, looked up): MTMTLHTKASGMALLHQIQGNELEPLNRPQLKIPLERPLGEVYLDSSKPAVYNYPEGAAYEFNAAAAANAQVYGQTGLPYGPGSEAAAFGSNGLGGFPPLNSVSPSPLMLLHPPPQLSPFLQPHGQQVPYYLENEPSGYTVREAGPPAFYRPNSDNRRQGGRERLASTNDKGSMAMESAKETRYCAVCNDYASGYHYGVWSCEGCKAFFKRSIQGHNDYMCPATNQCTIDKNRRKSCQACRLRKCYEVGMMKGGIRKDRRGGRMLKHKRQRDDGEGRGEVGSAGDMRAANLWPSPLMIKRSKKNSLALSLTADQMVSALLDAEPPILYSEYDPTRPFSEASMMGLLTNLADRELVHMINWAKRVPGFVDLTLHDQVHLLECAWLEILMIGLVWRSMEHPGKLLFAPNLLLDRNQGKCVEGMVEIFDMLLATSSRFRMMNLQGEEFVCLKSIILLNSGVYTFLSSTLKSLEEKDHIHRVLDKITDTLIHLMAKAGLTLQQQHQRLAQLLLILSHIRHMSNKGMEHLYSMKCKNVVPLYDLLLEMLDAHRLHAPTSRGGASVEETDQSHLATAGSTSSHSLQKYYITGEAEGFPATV
Method in brief: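 In this cell-based reporter format, GripTite HEK293 cells harbouring ER-alpha-UAS-bla were grown overnight with 2% charcoal-stripped FBS, dosed with DMSO-dissolved compounds, then challenged with 17beta-estradiol. After 18 hr at 37C, beta-lactamase activity was detected by FRET fluorescence.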

[10] = qHTS assay to identify small molecule antagonists of the estrogen receptor alpha (ER-alpha) signaling pathway - cell viability counter screen (AID 743074; calls by dose curve; note: nearly all actives have a fitted effect of over 45% in size)
[11] = biological target: Estrogen receptor (Homo sapiens) (UniProt P03372); experiment: qHTS assay to identify small molecule agonists of the estrogen receptor alpha (ER-alpha) signaling pathway (AID 743075; calls by dose curve)
[12] = biological target: Estrogen receptor (Homo sapiens) (UniProt P03372); experiment: qHTS assay to identify small molecule agonists of the estrogen receptor alpha (ER-alpha) signaling pathway using the BG1 cell line (AID 743079); conditions: BG1Luc4E2 cells, ERE-luciferase agonist, 22 h; activation: at 70.3 µM (top of the series); note: nearly all actives have a fitted effect of over 20% in size; note: potency is the fitted concentration of half-maximal effect
[13] = qHTS assay to identify small molecule antagonists of the estrogen receptor alpha (ER-alpha) signaling pathway using the BG1 cell line (AID 743080; calls by dose curve;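 note: BG1 cells stimulated with 17beta-estradiol alongside compound; nearly all actives have a fitted effect of over 25% in size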; note: potency is the fitted concentration of half-maximal effect)
Method in brief: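 Readout is ONE-Glo luminescence, taken 30 min at room temperature after reagent addition, preceded by a CellTiter-Fluor viability read; BG1-Luc-4E2 cells had received compound and 17beta-estradiol for 21.5 h at 37 C.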

[14] = qHTS assay to identify small molecule antagonists of the estrogen receptor alpha (ER-alpha) signaling pathway using the BG1 cell line - cell viability counter screen (AID 743081);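 note: compound given together with 17beta-estradiol as the ER stimulus; nearly all actives have a fitted effect of over 45% in size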; note: potency is the fitted concentration of half-maximal effect
[15] = biological target: Aromatase (Homo sapiens) (UniProt P11511); experiment: qHTS assay to identify aromatase inhibitors (AID 743083); note: nearly all actives have a fitted effect of over 55% in size; note: potency is the fitted concentration of half-maximal effect
Sequence of Aromatase (Homo sapiens) (P11511 whole entry, looked up): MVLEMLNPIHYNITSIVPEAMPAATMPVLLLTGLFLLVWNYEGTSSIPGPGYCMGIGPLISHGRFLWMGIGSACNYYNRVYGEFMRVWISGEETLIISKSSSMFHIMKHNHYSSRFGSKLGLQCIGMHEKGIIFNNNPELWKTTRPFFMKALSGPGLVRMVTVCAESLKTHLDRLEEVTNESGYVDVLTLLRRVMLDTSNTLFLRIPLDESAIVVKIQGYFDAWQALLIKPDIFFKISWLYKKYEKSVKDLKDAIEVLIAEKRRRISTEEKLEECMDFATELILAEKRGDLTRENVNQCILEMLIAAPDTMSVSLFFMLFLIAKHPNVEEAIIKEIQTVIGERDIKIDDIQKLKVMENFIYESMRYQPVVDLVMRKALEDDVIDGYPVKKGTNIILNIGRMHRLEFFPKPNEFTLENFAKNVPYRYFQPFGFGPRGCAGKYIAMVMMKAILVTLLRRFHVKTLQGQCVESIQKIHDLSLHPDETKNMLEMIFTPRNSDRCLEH

[16] = qHTS assay to identify small molecule antagonists of the thyroid receptor (TR) signaling pathway - cell viability counter screen (AID 743064); note: nearly all actives have a fitted effect of over 50% in size; note: potency is the fitted concentration of half-maximal effect
Method in brief: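 In rat pituitary GH3.TRE-Luc reporter cells co-exposed to compound and 1 nM T3 for 23.5 h, cytotoxicity was assessed with CellTiter-Fluor in the same wells, read by fluorescence.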

[17] = biological target: Androgen receptor (Homo sapiens) (UniProt P10275); experiment: qHTS assay to identify small molecule agonists of the androgen receptor (AR) signaling pathway using the MDA cell line (AID 743040; note: nearly all actives have a fitted effect of over 20% in size)
Sequence of Androgen receptor (Homo sapiens) (P10275 whole entry, looked up): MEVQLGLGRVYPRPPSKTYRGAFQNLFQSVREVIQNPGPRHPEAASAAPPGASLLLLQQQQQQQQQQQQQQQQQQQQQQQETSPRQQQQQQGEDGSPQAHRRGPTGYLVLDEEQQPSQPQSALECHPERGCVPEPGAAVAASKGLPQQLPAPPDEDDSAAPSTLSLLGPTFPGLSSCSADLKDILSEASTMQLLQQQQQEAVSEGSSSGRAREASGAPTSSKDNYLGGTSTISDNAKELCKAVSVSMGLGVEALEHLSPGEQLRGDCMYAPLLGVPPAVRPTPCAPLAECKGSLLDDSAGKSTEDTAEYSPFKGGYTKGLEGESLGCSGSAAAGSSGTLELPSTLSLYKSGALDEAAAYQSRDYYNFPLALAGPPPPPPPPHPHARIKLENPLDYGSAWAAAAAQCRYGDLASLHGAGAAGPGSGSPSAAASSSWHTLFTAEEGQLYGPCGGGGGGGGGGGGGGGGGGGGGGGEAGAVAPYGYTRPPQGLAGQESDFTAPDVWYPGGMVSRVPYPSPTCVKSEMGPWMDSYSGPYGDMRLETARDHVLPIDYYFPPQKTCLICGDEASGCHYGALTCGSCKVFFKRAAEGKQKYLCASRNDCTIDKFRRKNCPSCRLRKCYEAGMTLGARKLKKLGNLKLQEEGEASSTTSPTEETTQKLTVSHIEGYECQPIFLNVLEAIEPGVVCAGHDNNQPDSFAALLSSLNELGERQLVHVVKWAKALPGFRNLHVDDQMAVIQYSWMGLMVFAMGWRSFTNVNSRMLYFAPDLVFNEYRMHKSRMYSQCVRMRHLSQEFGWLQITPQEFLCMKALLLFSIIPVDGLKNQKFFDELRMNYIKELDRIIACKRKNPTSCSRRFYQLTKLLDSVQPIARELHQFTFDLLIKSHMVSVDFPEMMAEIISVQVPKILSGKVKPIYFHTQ
Method in brief: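 Testing was done with the MDA-kb2 AR-luc line, a human breast carcinoma stably transfected with MMTV-luciferase containing AR and GR response elements. Cells were exposed 16 h at 37C before ONE-Glo luminescence detection.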

[18] = biological target: Androgen receptor (Homo sapiens) (UniProt P10275); experiment: qHTS assay to identify small molecule antagonists of the androgen receptor (AR) signaling pathway (AID 743035; active = well fitted inhibition curve with a large enough effect in the signal ratio in the repeat runs, not every such curve was filed as active; the % refers to the signal ratio; note: potency is the fitted concentration of half-maximal effect)
Method in brief: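 In this cell-based reporter screen, compounds were tested in concentration series against R1881-activated HEK293 cells expressing beta-lactamase under UAS control; after 16 h at 37C, FRET substrate was added and fluorescence read 2 h later.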

[19] = biological target: Androgen receptor (Homo sapiens) (UniProt P10275); experiment: qHTS assay to identify small molecule antagonists of the androgen receptor (AR) signaling pathway using the MDA cell line (AID 743042; note: nearly all actives have a fitted effect of over 55% in size)
Method in brief: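 MDA-kb2 breast carcinoma cells carrying MMTV-luciferase (AR/GR responsive) were co-treated with compounds and the agonist R1881 for 16 h at 37C. Inhibition read as ONE-Glo luminescence; CellTiter-Fluor fluorescence measured in parallel for cytotoxicity.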

[20] = biological target: Androgen receptor (Homo sapiens) (UniProt P10275); experiment: qHTS assay to identify small molecule agonists of the androgen receptor (AR) signaling pathway (AID 743036; active = well fitted activation curve with a large enough effect in the signal ratio in the repeat runs, with a control signal flat, not every such curve was filed as active; the % refers to the signal ratio)
Method in brief: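 Cell-based FRET reporter assay: HEK293 line with a UAS-beta-lactamase construct, compounds added in DMSO, 16 h exposure at 37C, then 2 h substrate step at room temperature and fluorescence intensity read.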

SMILES	Potency [1]	Potency [2]	Potency [3]	Potency [4]	Potency [5]	Potency [6]	Potency [7]	outcome [8]	Potency [9]	Potency [10]	Potency [11]	Potency [12]	Potency [13]	Potency [14]	Potency [15]	Potency [16]	Potency [17]	Potency [18]	Potency [19]	Potency [20]
CC(COc1ccc(C(C)(C)C)cc1)OS(=O)OCCCl (stereo not given)	inactive	inactive	inactive	inactive	inactive	inactive	inactive	inactive	inactive	inactive	inactive	inactive	inactive	inactive	inactive					
Oc1cc(O)c(Cl)cc1Cl	inactive	inactive	inactive	inactive	inactive	inactive	inactive	inactive		inactive	inactive	inactive	inactive	inactive	inactive					
CCCCCCCC/C=C\CCCCCCCC(=O)OC	inactive	inactive	inactive	inactive	inactive	inactive	inactive	inactive		inactive				inactive	inactive					
CCCCC(CC)CNCC(CC)CCCC (stereo not given)	inactive	inactive	inactive	inactive	inactive	inactive	inactive	inactive		inactive				inactive						
Brc1cc(-c2ccc(Br)c(Br)c2Br)cc(Br)c1Br	inactive	inactive	inactive	inactive	inactive	inactive	26.9 µM (active)	inactive		inactive	inactive	inactive	inactive	inactive	inactive					
CC(=O)Oc1ccc2c(c1)CC[C@@H]1[C@@H]2CC[C@]2(C)[C@@H](O)CC[C@@H]12	inactive	29.8 µM (active)	26.6 µM (active)	23.7 µM (active)	inactive	inactive	26.6 µM (active)			inactive				inactive	inactive	26.6 µM (active)				
Fc1c(F)c(F)c(Br)c(F)c1F	inactive	inactive	inactive	inactive	inactive	inactive	inactive	inactive		inactive				inactive		inactive				
c1ccc(COCc2ccccc2)cc1	inactive	inactive	inactive	inactive	inactive	inactive	inactive	inactive	inactive	inactive	inactive	inactive	inactive	inactive	inactive					
Cc1ccccc1N1C(=O)c2cc(S(N)(=O)=O)c(Cl)cc2NC1C (stereo not given)	inactive	inactive	inactive	inactive	inactive	inactive	inactive	inactive		inactive				inactive	inactive	inactive				
Nc1nccs1	inactive	inactive	inactive	inactive	inactive	inactive	inactive	inactive		inactive				inactive	inactive	inactive				
O=Cc1c(Cl)cccc1Cl	inactive	inactive	inactive	inactive	inactive	inactive	inactive	inactive	inactive	inactive	inactive	inactive	inactive	inactive	inactive					
CCCCCCOC(=O)C(C)C	inactive	inactive	inactive	inactive	inactive	inactive	inactive	inactive		inactive				inactive	inactive					
CC(C)C(=O)O	inactive	inactive	inactive	inactive	inactive		inactive	inactive	inactive	inactive	inactive		inactive	inactive	inactive					
N#C[C@@H]1C[C@@H]2C[C@@H]2N1C(=O)[C@@H](N)C12CC3CC(CC(O)(C3)C1)C2	inactive	inactive	inactive	inactive	inactive	inactive				inactive	inactive	inactive	inactive	inactive	inactive					
CC1=C(C=O)C(C)(C)CCC1	inactive	inactive	inactive	inactive		inactive	inactive	inactive	inactive	inactive	inactive	inactive	inactive	inactive	inactive	inactive				
CCOC(=O)OCC	inactive	inactive	inactive	inactive		inactive	inactive	inactive	inactive	inactive	inactive	inactive	inactive	inactive	inactive					
O=c1[nH]c2ccc(S(=O)CCN3CCC(Cc4ccc(F)cc4)CC3)cc2o1 (stereo not given)	inactive	13.7 µM (active)	4.33 µM (active)	6.86 µM (active)		inactive		inactive	inactive	inactive	inactive	12.2 µM (active)			inactive	inactive				

SMILES	Potency [1]	Potency [2]	Potency [3]	Potency [4]	Potency [5]	Potency [6]	Potency [7]	outcome [8]	Potency [9]	Potency [10]	Potency [11]	Potency [12]	Potency [13]	Potency [14]	Potency [15]	Potency [16]	Potency [17]	Potency [18]	Potency [19]	Potency [20]
CCCCC1C(=O)N(c2ccccc2)N(c2ccc(O)cc2)C1=O (stereo not given)	inactive	3.2 µM (active)	5.69 µM (active)	5.07 µM (active)			3.2 µM (active)			inactive				inactive	inactive	3.59 µM (active)	inactive			
CCn1cc(C(=O)O)c(=O)c2cc(F)c(N3CCNCC3)nc21	inactive	inactive	inactive	inactive	inactive		inactive	inactive	inactive	inactive	inactive	inactive	inactive	inactive	inactive	inactive				
O=C(CCCN1CCC(O)(c2ccc(Br)cc2)CC1)c1ccc(F)cc1	inactive	5.07 µM (active)	2.85 µM (active)	4.52 µM (active)		inactive	10.1 µM (active)	inactive	inactive	inactive	inactive	inactive	inactive	inactive	inactive					
Cc1c(C(=O)NN2CCCCC2)nn(-c2ccc(Cl)cc2Cl)c1-c1ccc(Cl)cc1	inactive	11.9 µM (active)	11.9 µM (active)	11.9 µM (active)		inactive	11.9 µM (active)				inactive	inactive	inactive	inactive	inactive	16.8 µM (active)	inactive	19 µM (active)		
Cc1cc(S(=O)(=O)O)ccc1N=Nc1c(O)ccc2ccccc12	inactive	inactive	61.1 µM (active)	inactive	inactive			inactive		inactive				30.6 µM (active)	inactive	17.2 µM (active)				
O=C(N[C@@H](c1ccccc1)[C@@H]1CCCCN1)c1cccc(C(F)(F)F)c1Cl	inactive	12.2 µM (active)	13.7 µM (active)	15.4 µM (active)		24.3 µM (active)	27.3 µM (active)			inactive	inactive				38.6 µM (active)	24.3 µM (active)				
CCCCOC(=O)CCS	inactive	inactive	inactive	inactive		inactive	inactive		inactive	inactive	inactive			inactive		inactive				
CO[Si](C)(OC)OC	inactive	inactive	inactive	inactive	inactive		inactive	inactive	inactive	inactive	inactive	inactive	inactive	inactive	inactive					
CC(C)=CC=O	inactive	inactive	inactive	inactive		inactive	inactive	inactive	inactive	inactive	inactive	inactive	inactive	inactive	inactive	inactive	inactive	inactive	inactive	
Nc1ccc(S(=O)(=O)O)c(N)c1	inactive	inactive	inactive	inactive	inactive		inactive	inactive	inactive	inactive	inactive	inactive	inactive	inactive	inactive	inactive				
CCN(Cc1cccc(S(=O)(=O)O)c1)c1ccc(C(=C2C=CC(=[N+](CC)Cc3cccc(S(=O)(=O)[O-])c3)C=C2)c2ccccc2)cc1	inactive	inactive	inactive	inactive	inactive			inactive	inactive	inactive	inactive	inactive	inactive	inactive	inactive	inactive				
CCN(CC)CCNC(=O)c1ccc(NC(C)=O)cc1	inactive	inactive	inactive	inactive		inactive	inactive	inactive	inactive	inactive	inactive	inactive	inactive	inactive	inactive	inactive	inactive	inactive	inactive	inactive
NC(=O)N(O)[C@@H]1C=C[C@H](Oc2cccc(Oc3ccc(F)cc3)c2)C1	inactive	54.5 µM (active)	61.1 µM (active)	54.5 µM (active)		inactive	68.6 µM (active)		inactive	inactive	inactive	13.7 µM (active)	77 µM (active)	inactive		inactive				
CN1CCN(c2c(F)cc3c(=O)c(C(=O)O)cn4c3c2OCN4C)CC1	inactive	inactive	inactive	inactive		inactive	inactive	inactive	inactive	inactive	inactive	23.7 µM (active)	inactive	inactive	inactive	inactive				
O=C(O)c1ccc(CO)o1	inactive	inactive	inactive	inactive	inactive		inactive	inactive		inactive				inactive	inactive					
O=C(O)Cc1ccc(-c2ccccc2)cc1	inactive	inactive	inactive	inactive		inactive	inactive	inactive	inactive	inactive	inactive	inactive	inactive	inactive	inactive	inactive	inactive	inactive		inactive
COc1cc2ncnc(Nc3ccc(F)c(Cl)c3)c2cc1OCCCN1CCOCC1	inactive	26.6 µM (active)	26.6 µM (active)	21.1 µM (active)		inactive	10.6 µM (active)		16.9 µM [inhibitor] (active)	inactive	inactive				inactive	10.6 µM (active)	inactive			inactive

Source: PubChem BioAssay (Tox21)
